26 compounds from PubChem BioAssay can be followed below.

Broadly, the inhibition is the relative decrease from the control value, in per cent.

A short description of assay [1]: StAR promoter reporter inhibitors, counter-screen for LRH-1 inverse agonist project, cell-based, luminescence, high throughput (AID 651611; in the data active = inhibition above about 28%). Conditions: StAR promoter luciferase reporter counterscreen, at 3.6 µM, stronger effect = higher value.
The target of assay [2] is Nuclear receptor subfamily 5 group A member 2 (Homo sapiens) (UniProt O00482). Kind of assay: NR5A2 activity suppression in reporter cells – cell-based, luminescence, confirmation (AID 651613).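 Note: HEK293T cells co-transfected with LRH-1 and StAR promoter luciferase reporter; 0% = vehicle wells and 100% = parental cells lacking receptor.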 Conditions: cell-based LRH-1 luciferase reporter, inverse agonism; at 3.6 µM; stronger effect = higher value. A general note: A reporter such as luciferase makes a cellular process visible.
Chain of Nuclear receptor subfamily 5 group A member 2 (Homo sapiens) (O00482 whole entry, looked up): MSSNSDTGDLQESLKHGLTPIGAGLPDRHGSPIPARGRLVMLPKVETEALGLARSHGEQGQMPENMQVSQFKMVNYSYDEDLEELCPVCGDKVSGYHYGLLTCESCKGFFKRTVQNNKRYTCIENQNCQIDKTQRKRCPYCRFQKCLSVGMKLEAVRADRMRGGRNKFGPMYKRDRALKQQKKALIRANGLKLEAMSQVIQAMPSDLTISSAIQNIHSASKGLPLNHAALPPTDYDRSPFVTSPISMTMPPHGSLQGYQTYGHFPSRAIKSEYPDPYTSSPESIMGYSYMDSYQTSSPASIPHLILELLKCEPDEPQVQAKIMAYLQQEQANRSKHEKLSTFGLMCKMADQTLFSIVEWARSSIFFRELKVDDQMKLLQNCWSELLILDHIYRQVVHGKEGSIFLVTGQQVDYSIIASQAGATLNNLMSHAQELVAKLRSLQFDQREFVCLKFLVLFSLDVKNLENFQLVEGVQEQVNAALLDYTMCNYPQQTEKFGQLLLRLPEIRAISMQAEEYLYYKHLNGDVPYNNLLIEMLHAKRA
The target in assay [3] is Steroidogenic factor 1 (Homo sapiens) (UniProt Q13285). The assay can be described thus: inverse agonism at SF1 nuclear receptor – cell-based, luminescence, high throughput, counter-screen for LRH-1 inverse agonist project (AID 651614; in the data active = inhibition above about 44%;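 note: cells cotransfected with StAR promoter reporter and SF1 expression vector; 0% = vehicle on cells with receptor and 100% = vehicle on cells lacking receptor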). As to conditions: cell-based SF1 luciferase reporter, at 3.6 µM, stronger effect = higher value. (In general: Counterscreens check selectivity or assay interference.)
Chain of Steroidogenic factor 1 (Homo sapiens) (Q13285 whole entry, looked up): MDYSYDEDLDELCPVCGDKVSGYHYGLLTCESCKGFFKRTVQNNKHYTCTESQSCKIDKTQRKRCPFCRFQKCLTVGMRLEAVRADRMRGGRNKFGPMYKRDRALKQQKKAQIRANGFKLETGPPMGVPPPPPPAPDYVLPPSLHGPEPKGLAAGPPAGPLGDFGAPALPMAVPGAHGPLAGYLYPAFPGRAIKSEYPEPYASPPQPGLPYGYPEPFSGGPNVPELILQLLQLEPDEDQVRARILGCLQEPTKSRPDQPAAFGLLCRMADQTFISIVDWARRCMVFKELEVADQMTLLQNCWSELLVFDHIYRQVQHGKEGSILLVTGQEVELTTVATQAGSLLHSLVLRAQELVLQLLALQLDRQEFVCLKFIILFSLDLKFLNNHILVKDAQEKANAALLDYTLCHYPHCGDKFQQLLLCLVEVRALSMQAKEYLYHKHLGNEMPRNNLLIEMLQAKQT

Assay [4] in a line: compounds suppressing VP16-driven luciferase signal – cell-based, luminescence, high throughput, counter-screen for LRH-1 inverse agonist project (AID 651615; in the data active = inhibition above about 33%). As to conditions: Gal4-VP16 luciferase reporter cells, at 3.6 µM, stronger effect = higher value.

Unmarked numbers belong to inactive results. Active and inactive are the calls of the source. Cut-off read from the data, not from the text of the source, unless noted: active = inhibition above about 42%; inactive = the rest.

As for `CCn1cc(CN(C)S(=O)(=O)c2ccc3ccccc3c2)c(C)n1`, the inhibition in assay [1] was -0.8%; in assay [2], 50.9% (active); in assay [3] it was 52.5% (active); in assay [4], 40.2% (active).
The matching figures for `COc1cc(-c2nc(C(=O)NCC3CCCO3)cc3c2[nH]c2ccccc23)cc(OC)c1OC` (centres undefined): 62.5% (active), 49.6% (active), 39.1% and 2.55%.
The matching figures for `Cn1nc(C(C)(C)C)cc1C(=O)NCc1ccc2c(c1)OCO2`: 14.8%, 59.8% (active), 58.3% (active) and 50.6% (active).
As for `O=C(COC(=O)c1ccc(Br)o1)Nc1ccc2c(c1)OCCO2`, the inhibition in assay [1] is 22%; in assay [2] it was 59.4% (active); in assay [3], 63.1% (active); in assay [4], 1.94%.
For `Cc1csc(NC(=O)CSc2nc3[nH]c(=O)cc(O)c3s2)n1` the same measures were 15.2%, 60.5% (active), 68.1% (active) and -21.4%.
As for `CCN1C(=O)c2cccc3c(NC(=O)c4ccc(S(=O)(=O)N5CCOCC5)cc4)ccc1c23`, the inhibition is 40.3% (active) in assay [1], 62% (active) in assay [2], 62.7% (active) in assay [3] and -60.9% in assay [4].
For `Cc1cc(C)c2c(=O)[nH]c(SCC(=O)Nc3ccc(Br)cc3)nc2n1` the same measures were 9.16%, 47.8% (active), 30.6% and -6.94%.
For `COc1cc(-c2cc(C(=O)NCc3ccc(S(N)(=O)=O)cc3)c3ccccc3n2)cc(OC)c1OC` the same measures were 27.1%, 20.3%, 23.5% and -26.4%.
In the case of `COc1ccc2c(/C=C/c3cc[n+](C)cc3)c[nH]c2c1`, the inhibition was 28.7% (active) in assay [1], 64.1% (active) in assay [2], 56.3% (active) in assay [3] and 50.9% (active) in assay [4].
The matching figures for `CCOc1ccc(CCNC(=O)COC(=O)COc2ccc(Br)cc2)cc1OCC`: 4.03%, 49.1% (active), 56.3% (active) and 4.38%.
With `COc1cc(NCCCCCCN)c2ncccc2c1OC`, the inhibition in assay [1] is 22.3%; in assay [2], 49% (active); in assay [3], 43.6% (active); in assay [4], -3%.
The matching figures for `CCOc1ccc(NC(=O)CSc2nccn(-c3ccc4c(c3)OCCO4)c2=O)cc1`: -5.61%, 55% (active), 60.7% (active) and -10.1%.
For `Cc1onc(-c2c(F)cccc2Cl)c1C(=O)Nc1cccc2nsnc12` the same measures were 8.33%, 52.1% (active), 49.8% (active) and 27.2%.
The matching figures for `Cc1cc2nc(C3CCCCC3)c(Cc3ccsc3)n2c(C)c1Br`: 4.75%, 36.2%, 37.7% and 22.4%.
With `O=C(c1ccccc1)c1ccc2nc(N3CCN(C(=O)c4ccco4)CC3)c3nncn3c2c1`, the inhibition in assay [1] was 3.94%; in assay [2], 43% (active); in assay [3], 44.3% (active); in assay [4], -14.2%.
For `CCOC(=O)CCCc1ccc(/C(C)=N/NC(N)=S)cc1` the same measures were 21.6%, 62.4% (active), 68.6% (active) and 26.4%.
For `Cc1cccc2cc(C#N)c(SCC(=O)N3CC(=O)Nc4ccccc43)nc12` the same measures were 53.7% (active), 23.3%, 38.1% and 38.5% (active).
For `CC(O)(c1cccc(F)c1)c1nc(-c2ccc(S(C)(=O)=O)cc2)cs1` (centres undefined) the same measures were 2.43%, 48.7% (active), 44.9% (active) and -6.85%.
`N#CCCn1cc(/C=N/NC(N)=S)c(-c2ccc(-c3ccccc3)cc2)n1`: the inhibition was 28.7% (active) in assay [1], 52% (active) in assay [2], 48.6% (active) in assay [3] and -9.84% in assay [4].
For `COc1cc(C2c3cc4c(cc3OC(NNC(N)=S)C2C)OCO4)cc(OC)c1OC` (centres undefined) the same measures were 49.2% (active), 35.4%, 44.2% (active) and 14%.
For `CCOC(=O)c1c(NC(=O)/C=C/C(=O)O)sc(C)c1-c1ccc(Cl)cc1` the same measures were 6.09%, 59.2% (active), 48.9% (active) and 5.25%.
The matching figures for `O=C(COC(=O)Cn1[nH]c(=O)c2ccccc2c1=O)NNC(=O)c1ccc(Br)cc1`: 27.8% (active), 32.1%, 35.8% and -7.59%.
On to `COc1ccc(/C=C2/C(=O)OCc3cc(OC)c(OC)cc32)cc1`, for which the inhibition in assay [1] is 36.9% (active); in assay [2] it was 56.4% (active); in assay [3], 57.9% (active); in assay [4], 23.4%.
`COc1ccc(NC(=O)CSc2sc3c(O)cc(=O)[nH]c3c2C#N)c(OC)c1`: the inhibition in assay [1] is 1.46%; in assay [2], 48.8% (active); in assay [3] it was 47.3% (active); in assay [4] it was 2.48%.
For `O=C(c1ccc(Oc2ccc(Cl)cc2)c([N+](=O)[O-])c1)N1CCCC1` the same measures were -14.7%, 33.5%, 38% and -0.01%.
As to `COc1ccc(/C=N/n2c(SC)nnc2-c2ccccc2)c(OC)c1OC`, the inhibition in assay [1] was 53.5% (active); in assay [2], 41.2% (active); in assay [3], 54.4% (active); in assay [4], -31.8%.
